Assay outcomes deposited in PubChem by several laboratories.
A selection: hits, their analogues and other compounds. The true share with any hit is near 2.8%.
Furin inh – inhibitors of human furin; P09958; purified furin, fluorogenic substrate cleavage; inhibition, % at 20 µM or 30 µM; hit rate 0.061% among 220,000; AID 463115; in the data active means inhibition above about 25%
EP2 mod – EP2 receptor (human) modulation. P43116. EP2-expressing cells, cAMP HTRF FRET, PGE2 co-stimulation. induction, % at 25 µM. hit rate 0.83% among 260,000. AID 940;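 active means compounds whose cAMP rise, as percent of the full-agonist control response, exceeds 60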;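 further: rat C6 glioma line stably carrying human EP2 under a CMV promoter; the protocol text gives 20 µM as final concentration; 100% = response of wells given 1 µM PGE2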
HSV augment – HSV replication enhancement; HSV replication augmentation in cells, fold increase; maximum fold increase; hit rate 0.005% among 220,000; in the data active means maximum fold increase above about 1.5; tested in PC3 cells
Wee1 degr inh – human Wee1 degradation inhibition, primary screen. HeLa Luc-Wee1K328M stability, luciferase luminescence; 100% = proteasome inhibitor MG132 effect. hit rate 1.2% among 220,000. reporter increase, % at 5 µM. P30291;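 active means activation above the mean of all tested compounds plus 3 SD, set per screening run, cut at about 8.8% in these data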;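 further: cells exposed to compound for 20 h before luminescence read; 0% = DMSO alone and 100% = MG132 at 30 µM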
Target sequence (P30291 whole entry K328M): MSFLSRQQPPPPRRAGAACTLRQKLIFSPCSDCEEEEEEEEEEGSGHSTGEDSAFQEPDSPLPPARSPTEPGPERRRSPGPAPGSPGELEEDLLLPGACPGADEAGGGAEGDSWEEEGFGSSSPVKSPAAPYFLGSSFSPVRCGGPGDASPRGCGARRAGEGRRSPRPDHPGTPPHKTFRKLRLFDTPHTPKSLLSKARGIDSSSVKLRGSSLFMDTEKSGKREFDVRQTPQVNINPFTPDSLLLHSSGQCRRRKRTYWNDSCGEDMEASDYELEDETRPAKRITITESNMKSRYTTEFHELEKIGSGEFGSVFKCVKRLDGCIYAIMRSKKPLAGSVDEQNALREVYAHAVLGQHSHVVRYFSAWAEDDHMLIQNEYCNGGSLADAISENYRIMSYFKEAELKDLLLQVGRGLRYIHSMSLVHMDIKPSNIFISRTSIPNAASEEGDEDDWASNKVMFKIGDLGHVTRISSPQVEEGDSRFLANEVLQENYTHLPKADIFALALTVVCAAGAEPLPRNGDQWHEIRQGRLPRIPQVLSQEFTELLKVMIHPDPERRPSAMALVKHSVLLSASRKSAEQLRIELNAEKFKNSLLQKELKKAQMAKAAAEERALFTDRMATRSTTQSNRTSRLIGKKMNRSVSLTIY
p47phox inh – inhibitors of human p47phox binding. p47phox/p22phox peptide binding, fluorescence polarization, 2 h. inhibition, % at 24.7 µM. P14598. hit rate 0.53% among 220,000. AID 1274;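 active means inhibition above about 30%, limit read from the data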;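 further: 0% = p47phox with labelled peptide and 100% = labelled peptide alone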
EP2 antag – EP2 receptor (human) inhibition. C6 glioma cells expressing human EP2, cAMP TR-FRET; cells stimulated with saturating PGE2. inhibition, % at 25 µM. hit rate 0.52% among 260,000;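 active means percent inhibition above 40 after rounding to a whole number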;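 further: rat C6 glioma host cells with rolipram phosphodiesterase inhibitor present; the protocol text gives 20 µM as final concentration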
EP2 cAMP induct – EP2 receptor cAMP induction, counter-screens negative. shares compounds with EP2 mod. C6 glioma EP2 cells, cAMP HTRF induction; plus low (about EC15) PGE2 agonist. calls only at 20 µM (by protocol). AID 1080. hit rate 47% among 1,300;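 active means cAMP induction above 50% in the main assay while under 30% in all four parallel counter assays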;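 further: rat C6 glioma cells stably expressing human EP2 receptor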
An asterisk follows results filed as active; i = inactive; . = not tested or not shown; + = active, no number; ! = not active in a repeat.

SMILES | Furin inh | EP2 mod | HSV augment | Wee1 degr inh | p47phox inh | EP2 antag | EP2 cAMP induct
Cc1noc(C)c1CSc1ncnc2sc3c(c12)CCC3 | -19.3 | 67.8* | i | -2.7 | 6.3 | 4.7 | i
COc1ccc2cc(C)c3nn(CC(=O)Nc4ccccn4)c(=O)n3c2c1 | . | -18.4 | . | . | . | 10.8 | .
Cc1cccc(-c2nnc(SCC(=O)O)n2C)c1 | . | 2.2 | . | . | . | 11.7 | .
O=C(CSc1nc2ccccc2[nH]1)Nc1nc(-c2cccc(Br)c2)cs1 | -21.6 | -3.4 | i | 2.5 | -26.1 | 12.2 | .
O=C1CC[C@@H](NCc2ccc(Sc3ncccn3)o2)[C@H](c2cc(F)cc(F)c2)N1 | . | -63.2 | . | . | . | 5.4 | .
CC(C)(C)n1nnnc1C(c1cccs1)N(Cc1ccccc1)Cc1ccco1 (centres undefined) | -10.0 | 13.0 | i | 2.2 | -16.4 | 15.1 | .
Nc1n[nH]c2c1C1(CCCCC1)Cc1ccccc1-2 | -17.7 | 74.0* | i | 1.7 | -7.6 | 3.8 | +
COc1cc(S(=O)(=O)N(Cc2cccnc2)Cc2ccco2)ccc1-n1cnnn1 | -17.3 | 78.8*! | i | -3.0 | -5.3 | 10.4 | i
NC(=O)Cn1cc(CN2CCN(CCOc3ccccc3)CC2)c2ccccc21 | . | -63.6 | . | . | . | 10.3 | .
CCOCCc1c(O)nc(SCC(=O)Nc2ccccc2F)[nH]c1=O | . | -10.1 | . | . | . | 11.4 | .
CCn1c2cc(C)sc2c2cnn(CC(=O)NCCc3ccc(OC)cc3)c(=O)c21 | . | -34.1 | . | . | . | . | .
CC1(C)CC(=O)c2sc(NC(=O)Cc3ccc(Cl)cc3)nc2C1 | . | -104.1 | . | . | . | 21.8 | .
O=C(NCCC1=CCCCC1)c1cccc2c1C(=O)N(C1CCCCC1)C2 | -32.6 | 84.7* | i | 0.0 | -3.1 | 1.8 | +
Cc1ccc2cccc(NC(=O)c3ccc(Br)o3)c2n1 | -10.2 | 87.3* | i | -3.4 | -17.1 | 9.6 | +
CCCc1cc(C(=O)OC)c(NC(=O)c2cc(C)on2)s1 | -18.3 | 58.0 | i | -1.7 | -2.6 | 6.3 | +
COc1cc(OC)cc(-c2nnc(SCC(=O)N3CCC(Cc4ccccc4)CC3)o2)c1 | . | -0.8 | . | . | . | 11.8 | .
CCCC(=O)N1CCCC(c2nc(-c3cccs3)no2)C1 (centres undefined) | -16.2 | 75.8* | i | 0.9 | -4.1 | 11.5 | i
Cn1nc(-c2ccccc2)c(-c2nc(-c3cccc(Cl)c3)no2)c1Cl | -11.7 | 38.1 | i | 1.1 | -16.1 | 14.3 | .
C/C=C/Cn1c(SCc2ccc(C)cc2)nc2c1c(=O)[nH]c(=O)n2C | -21.7 | 86.0*! | i | -1.3 | -9.4 | 16.4 | +
CCCc1cc(=O)[nH]c(Nc2ccc(N3CCCCC3)cc2)n1 | -14.2 | 21.7 | i | -1.0 | -8.4 | 0.7 | .
O=C1c2cccnc2Oc2ccc(Cl)cc2N1Cc1ccc(F)cc1 | -6.2 | 21.1 | i | -1.0 | 1.5 | 3.2 | .
COC(=O)c1sccc1NC(=S)N(C)C1CCCCC1 | -7.7 | 12.6 | i | -2.1 | -5.5 | 6.3 | .
CCC(=O)N(CCC(Cc1ccccc1)c1ccco1)Cc1ccco1 (centres undefined) | -3.8 | 77.5* | i | 4.9 | -1.7 | 8.8 | i
CC(=O)Nc1nnc(CCN2CCCCC2)s1 | -7.3 | 72.0* | i | -2.6 | -7.0 | 5.4 | i
C/C(Cl)=C/Cn1c(SC(C)C)nc2c1c(=O)[nH]c(=O)n2C | -14.6 | 65.2* | i | -0.6 | 6.3 | 6.2 | i
SMILES | Furin inh | EP2 mod | HSV augment | Wee1 degr inh | p47phox inh | EP2 antag | EP2 cAMP induct
COc1ccccc1NC(=S)N(Cc1ccco1)Cc1cc2ccc(C)cc2[nH]c1=O | . | 26.3 | . | . | . | 7.7 | .
CCCn1c(SCC(=O)Nc2sc(C)c(C)c2C(=O)OCC)nc2c1c(=O)n(C)c(=O)n2C | -1.6 | 52.5 | i | 0.3 | -11.6 | 11.0 | i
COC(=O)c1cc2ccsc2n1Cc1ccccc1F | -31.8 | 71.2* | i | -0.1 | -16.3 | 10.8 | +
Cc1c(C(=O)N(C)c2nc3c(s2)CCc2occc2-3)oc2ccccc12 | . | -41.5 | . | . | . | . | .
C/C(CCc1oc2ccc(Cl)cc2c1-c1ccc(C)o1)=N\O | -13.3 | 65.0* | i | 2.6 | -7.9 | 5.7 | +
CC(=O)C1CC(CC(=O)N[C@@H](C)Cn2nnc3ccccc32)C1(C)C (some centres undefined) | . | -2.6 | . | . | . | 8.8 | .
Cc1cccc(-c2csc(N)c2C(=O)OC(C)C)c1 | -18.6 | 95.7* | i | 3.6 | -5.2 | 8.7 | +
